From ChEMBL document CHEMBL1157539, “Thousands of chemical starting points for antimalarial lead identification” (Nature, 2010) come the findings set out here.

Holding throughout (format): functional
Experiment [1] concerns Plasmodium falciparum. The experiment is described as follows: GSK_TCMDC: Inhibition of Plasmodium falciparum 3D7 in whole red blood cells, using parasite LDH activity as an index of growth. Test compounds present at 2uM.
In experiment [2] the test system is Plasmodium falciparum. The experiment is described as follows: GSK_TCMDC: Inhibition of Plasmodium falciparum Dd2 in whole red blood cells, using parasite LDH activity as an index of growth. Test compounds present at 2uM.
The next experiment deals with HepG2. The experiment is described as follows: GSK_TCMDC: Percent inhibition of human HepG2 cell line. Test compounds present at 10uM.

One may read the Inhibition as the drop in the measured response relative to a control, in per cent. High values mean a response far below the control, low ones a response near the control.

Consider `Cc1c(F)cc(C(=O)NC2CC2)cc1-c1ccc2c(cnn2S(=O)(=O)c2ccc(C#N)cc2)c1`, for which the Inhibition in the experiment with Plasmodium falciparum [1] was 97%; with Plasmodium falciparum [2], 92%; in the experiment on HepG2 it was 17%.

For the compound `O=C(O)C(F)(F)F.c1ccc(C2CCN(Cc3ccc(-c4c[nH]c5nc(NC6CCCC6)ncc45)cc3)CC2)cc1`, the Inhibition in the experiment on Plasmodium falciparum [1] came to 82%; in the experiment with Plasmodium falciparum [2], 9%; in the experiment with HepG2, 39%.

Turning to `O=C(/C=C/c1ccc(Cl)c(Cl)c1)NCCCCCN1CCCN(C(=O)Nc2ccc(Cl)c(C(F)(F)F)c2)CC1`, the Inhibition in the experiment with Plasmodium falciparum [1] is listed as 100%; in the experiment with Plasmodium falciparum [2], 16%; in the experiment on HepG2 it was 35%.

Turning to `CCCNCc1ccc(-c2ccc(CN(CCOC)C(=O)c3ccco3)cc2)nc1.O=C(O)C(F)(F)F`, the Inhibition in the experiment with Plasmodium falciparum [1] is reported as 91%; in the experiment with Plasmodium falciparum [2], 21%; in the experiment with HepG2, 1%.

`CN(C(=O)Nc1ccc(C(F)(F)F)cc1)C1CCN(CCCCCNC(=O)/C=C/c2ccc(Cl)c(Cl)c2)CC1`: the Inhibition in the experiment on Plasmodium falciparum [1] is given as 100%; with Plasmodium falciparum [2], 38%; with HepG2, 57%.

`Cc1cc2c(NC(=O)NC3CCN(CCc4ccccc4Cl)CC3)cccc2cn1.Cl`: the figures for the Inhibition in the experiment on Plasmodium falciparum [1], with Plasmodium falciparum [2] and in the experiment on HepG2 were 100%, 46% and 13%, respectively.

In the case of `Cc1[nH]c(C)c(-c2ccc(OCCn3cnc(Cl)c3Cl)cc2)c(=O)c1Br`, the Inhibition in the experiment on Plasmodium falciparum [1] came out at 95%; with Plasmodium falciparum [2], 35%; in the experiment with HepG2, 2%.

As for `COc1ccc2ncc(F)c(CCN3CCC(NCc4cc(F)c5c(c4)OCCO5)CC3)c2n1.Cl`, the values for the Inhibition with Plasmodium falciparum [1], in the experiment with Plasmodium falciparum [2] and with HepG2 were 100%, 67% and 15%, respectively.

Turning to `CC1CN(c2cnn(Cc3cccc(NC(=O)Nc4ccc(-c5ccccc5)cc4)c3)c(=O)c2Cl)CC(C)N1.O=C(O)C(F)(F)F` (stereo unspecified), the Inhibition was 100% in the experiment on Plasmodium falciparum [1], 67% in the experiment with Plasmodium falciparum [2] and 6% with HepG2.

Turning to `COc1ccc(CNC(=O)NC2CCN(c3ccnc(Nc4cc(OC)c(OC)c(OC)c4)n3)C2)cc1` (stereo unspecified), the Inhibition in the experiment with Plasmodium falciparum [1] is 91%; in the experiment on Plasmodium falciparum [2], 90%; in the experiment on HepG2, 0%.

In the case of `CCOC(=O)c1ccc(NC(=O)Nc2cccc(-c3cccc(-c4nc5cc(F)ccc5[nH]4)c3)c2)cc1`, the Inhibition in the experiment with Plasmodium falciparum [1] was 100%; in the experiment with Plasmodium falciparum [2], 100%; with HepG2, 85%.

As to `O=c1[nH]c2c(cc1CNC1CCCCC1)c(-c1cccc(F)c1)nn2-c1ccccc1`, the Inhibition came to 95% in the experiment with Plasmodium falciparum [1], 89% with Plasmodium falciparum [2] and 6% in the experiment with HepG2.

On to `CS(=O)(=O)O.FC(F)(F)COc1ccc2ccccc2c1CCNCCCCNCCc1c(OCC(F)(F)F)ccc2ccccc12`, for which the values for the Inhibition in the experiment on Plasmodium falciparum [1], with Plasmodium falciparum [2] and in the experiment on HepG2 were 100%, 53% and 99%, respectively.

In the case of `Cc1cc2nc(-c3ccc(/C=C/C(=O)NC4CCCCC4)cc3)[nH]c2cc1C`, the Inhibition turned out to be 93% in the experiment on Plasmodium falciparum [1], 10% in the experiment with Plasmodium falciparum [2] and 9% in the experiment on HepG2.

Turning to `COc1ccc(C=Cc2cc(=N)c3ccccc3[nH]2)cc1Br`, the Inhibition in the experiment with Plasmodium falciparum [1] is recorded as 100%; in the experiment with Plasmodium falciparum [2], 88%; in the experiment on HepG2 it was 55%.

In the case of `OC(CNCc1ccccc1OCc1ccccc1)c1cccc(C(F)(F)F)c1` (stereo unspecified), the Inhibition in the experiment on Plasmodium falciparum [1] is reported as 99%; with Plasmodium falciparum [2] it was 99%; in the experiment on HepG2 it was 12%.

As for `COc1ccc(-c2ccc(NC(=O)c3cccc(Cl)c3)cc2)cc1CNC(C)C.O=C(O)C(F)(F)F`, the Inhibition in the experiment on Plasmodium falciparum [1] turned out to be 100%; in the experiment with Plasmodium falciparum [2], 88%; in the experiment with HepG2, 26%.

For the compound `Cl.OC(CNCCCCCCNCC(O)c1ccc(Cl)c(Cl)c1)c1ccc(Cl)c(Cl)c1` (stereo unspecified), the Inhibition in the experiment with Plasmodium falciparum [1] was 90%; with Plasmodium falciparum [2] it was 17%; with HepG2, 99%.

As to `Cc1ccc(C(=O)Nc2cccc(CN3CCCN(Cc4ccc(O)cc4)CC3)c2)cc1.O=C(O)C(F)(F)F`, the Inhibition in the experiment with Plasmodium falciparum [1] stood at 88%; in the experiment with Plasmodium falciparum [2] it was 5%; in the experiment with HepG2, 0%.

Turning to `O=C(O)C(F)(F)F.O=S(=O)(NCCN1CCCC1)c1ccc(-c2ccc(CN3Cc4ccccc4C3)cc2)s1`, the Inhibition in the experiment on Plasmodium falciparum [1] came to 89%; in the experiment with Plasmodium falciparum [2], 18%; with HepG2, 19%.

Regarding `Cc1ccc(/C=C/C(=O)NC2CCC(N3CCC(c4ccccc4C)CC3)CC2)cc1C` (stereo unspecified), the values for the Inhibition with Plasmodium falciparum [1], in the experiment on Plasmodium falciparum [2] and with HepG2 were 100%, 43% and 12%, respectively.

Turning to `O=C(NCCCCCN1CCC(c2ccc(O)cc2)CC1)c1ccc(-c2ccccc2)cc1`, the Inhibition in the experiment with Plasmodium falciparum [1] was 92%; in the experiment with Plasmodium falciparum [2] it was 0%; with HepG2, 28%.
